Here are results for nine compounds from PubChem BioAssay (NCI).

About 79,000 compounds went through this panel and 15% of them were active in at least one assay; those are over-represented in the sample as a whole. Values without a mark were called inactive. Activity calls are given as the source filed them. Cut-off read from the data, not from the text of the source: active = growth inhibition above about 70%; inactive = the rest.

A short description of assay [1]: NCI Yeast Anticancer Drug Screen. Data for the rad50 strain (AID 155).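 Note: 0% = growth of vehicle-only cultures of the same strain.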 The note with it: S. cerevisiae rad50 strain growth inhibition, hits give high values. A digest of the protocol: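 Genetically altered yeast (DNA repair pathway); compound treatment; growth inhibition vs vehicle ctrl.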
Assay [2] in a line: NCI Yeast Anticancer Drug Screen. Data for the mec2-1 strain (AID 157). The note with it: S. cerevisiae mec2-1 strain, hits give high values. A digest of the protocol: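 Vehicle-treated cultures served as reference for growth inhibition of compound-exposed mec2-1 yeast.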
A short description of assay [3]: NCI Yeast Anticancer Drug Screen. Data for the sgs1 mgt1 strain (AID 161).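 Note: 0% = growth of cultures given vehicle only.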 The note with it: S. cerevisiae sgs1 mgt1 strain, hits give high values. A digest of the protocol: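 Mutant yeast exposed to compound; growth scored against vehicle-only wells.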
Assay [4] in a line: NCI Yeast Anticancer Drug Screen. Data for the cln2 rad14 strain (AID 165).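 Note: 0% = growth equal to vehicle treated cultures.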 As to conditions: S. cerevisiae cln2 rad14 strain, hits give high values. Put shortly:
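Each compound was tested on cln2 rad14 yeast. Inhibition of growth was calculated against vehicle-exposed controls.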

A short description of assay [5]: NCI Yeast Anticancer Drug Screen. Data for the bub3 strain (AID 167). As to conditions: S. cerevisiae bub3 mutant strain, hits give high values. A digest of the protocol:
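Yeast carrying a defined mutation is treated with each compound, and growth is compared with that of vehicle-exposed cells to give inhibition.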

Assay [6] in a line: NCI Yeast Anticancer Drug Screen. Data for the mlh1 rad18 strain (AID 175). As to conditions: S. cerevisiae mlh1 rad18 strain growth inhibition, hits give high values. Put shortly:
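Vehicle-treated cultures served as the reference for growth inhibition in a yeast strain carrying DNA damage repair alterations exposed to each compound.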

[7] abbreviates: at 5.0 µM (retest, dose inferred, filed as 0.5).
The mark [8] stands for this setting: at 50.0 µM (retest, dose inferred, filed as 5.0).

Turning to `CCCCCCCCCCCCCCCc1nc(SCC(=O)O)n[nH]1`, the growth inhibition is 2% in assay [1] (setting [7]); 58% in assay [1] (setting [8]); 54.8% in assay [1] (at 50.0 µM); 0% in assay [2] (setting [7]); 52% in assay [2] (setting [8]); 55.9% in assay [2] (at 50.0 µM). Besides, the growth inhibition was 18% in assay [3] (setting [7]); 54% in assay [3] (setting [8]); 74.2% (active) in assay [3] (at 50.0 µM); 3% in assay [4] (setting [7]); 40% in assay [4] (setting [8]); 80.5% (active) in assay [4] (at 50.0 µM). The growth inhibition in assay [5] (setting [7]) was -1%; in assay [5] (setting [8]), 67%; in assay [5] (at 50.0 µM), 37.1%; in assay [6] (setting [7]), 9%; in assay [6] (setting [8]), 71% (active); in assay [6] (at 50.0 µM), 89.5% (active).
`CCN(CC)Cc1cc(Nc2c3ccccc3nc3c2[nH]c2ccccc23)ccc1O`: the growth inhibition is -6% in assay [1] (setting [7]); 18% in assay [1] (setting [8]); 82.5% (active) in assay [1] (at 50.0 µM); 3% in assay [2] (setting [7]); 5% in assay [2] (setting [8]); 8.85% in assay [2] (at 50.0 µM). Besides, the growth inhibition is -8% in assay [3] (setting [7]); -19% in assay [3] (setting [8]); 2.65% in assay [3] (at 50.0 µM); 44% in assay [4] (setting [7]); 44% in assay [4] (setting [8]); -3% in assay [4] (at 50.0 µM). Further, the growth inhibition in assay [5] (setting [7]) was 9%; in assay [5] (setting [8]) it was 3%; in assay [5] (at 50.0 µM) it was -4.65%; in assay [6] (setting [7]), -1%; in assay [6] (setting [8]) it was -9%; in assay [6] (at 50.0 µM), 33.5%.
`Cc1ccc(NC(=S)SCc2ccc(Cl)cc2)cc1Br`: the growth inhibition in assay [1] (setting [7]) was 48%; in assay [1] (setting [8]) it was 99% (active); in assay [1] (at 50.0 µM) it was 90.5% (active); in assay [2] (setting [7]) it was 25%; in assay [2] (setting [8]), 99% (active); in assay [2] (at 50.0 µM), 93.2% (active). In addition, the growth inhibition in assay [3] (setting [7]) was 64%; in assay [3] (setting [8]) it was 100% (active); in assay [3] (at 50.0 µM) it was 91% (active); in assay [4] (setting [7]) it was 48%; in assay [4] (setting [8]) it was 99% (active); in assay [4] (at 50.0 µM), 89.9% (active). Further, the growth inhibition in assay [5] (setting [7]) is 65%; in assay [5] (setting [8]), 99% (active); in assay [5] (at 50.0 µM), 92.3% (active); in assay [6] (setting [7]), 38%; in assay [6] (setting [8]) it was 99% (active); in assay [6] (at 50.0 µM) it was 90.8% (active).
In the case of `C1=CC2OC1c1cc3ccccc3cc12`, the growth inhibition was 13% in assay [1] (setting [7]); 92% (active) in assay [1] (setting [8]); 87.5% (active) in assay [1] (at 50.0 µM); 11% in assay [2] (setting [7]); 98% (active) in assay [2] (setting [8]); 96.5% (active) in assay [2] (at 50.0 µM). The growth inhibition is 10% in assay [3] (setting [7]); 98% (active) in assay [3] (setting [8]); 89.9% (active) in assay [3] (at 50.0 µM); 23% in assay [4] (setting [7]); 98% (active) in assay [4] (setting [8]); 95.6% (active) in assay [4] (at 50.0 µM). Also, the growth inhibition in assay [5] (setting [7]) is 6%; in assay [5] (setting [8]) it was 97% (active); in assay [5] (at 50.0 µM) it was 95% (active); in assay [6] (setting [7]) it was 34%; in assay [6] (setting [8]), 97% (active); in assay [6] (at 50.0 µM), 95.2% (active).
As for `CC(C)(Br)C(=O)/C=C/c1ccc(Cl)cc1`, the growth inhibition was 92% (active) in assay [1] (setting [7]); 100% (active) in assay [1] (setting [8]); 99.5% (active) in assay [1] (at 50.0 µM); 92% (active) in assay [2] (setting [7]); 100% (active) in assay [2] (setting [8]); 99.7% (active) in assay [2] (at 50.0 µM). Besides, the growth inhibition in assay [3] (setting [7]) is 94% (active); in assay [3] (setting [8]), 99% (active); in assay [3] (at 50.0 µM) it was 99.6% (active); in assay [4] (setting [7]), 89% (active); in assay [4] (setting [8]), 100% (active); in assay [4] (at 50.0 µM), 99.7% (active). Also, the growth inhibition in assay [5] (setting [7]) is 38%; in assay [5] (setting [8]) it was 99% (active); in assay [5] (at 50.0 µM), 99.3% (active); in assay [6] (setting [7]) it was 97% (active); in assay [6] (setting [8]) it was 100% (active); in assay [6] (at 50.0 µM), 99.4% (active).
In the case of `CCN1/C(=C/C=C/C=C\C=C\c2sc3ccc4ccccc4c3[n+]2CC)Sc2ccc3ccccc3c21`, the growth inhibition is 28% in assay [1] (setting [7]); 68% in assay [1] (setting [8]); 49.2% in assay [1] (at 50.0 µM); 21% in assay [2] (setting [7]); 80% (active) in assay [2] (setting [8]); 46.8% in assay [2] (at 50.0 µM). For the same compound, the growth inhibition in assay [3] (setting [7]) is 25%; in assay [3] (setting [8]) it was 75% (active); in assay [3] (at 50.0 µM), 47.6%; in assay [4] (setting [7]), 48%; in assay [4] (setting [8]), 65%; in assay [4] (at 50.0 µM), 54%. For the same compound, the growth inhibition in assay [5] (setting [7]) was 34%; in assay [5] (setting [8]) it was 65%; in assay [5] (at 50.0 µM), 30.4%; in assay [6] (setting [7]) it was 25%; in assay [6] (setting [8]) it was 73% (active); in assay [6] (at 50.0 µM), 40.6%.
`[N-]=[N+]=CC(=O)C1(c2ccccc2)OC1c1ccccc1` (configuration not stated): the growth inhibition in assay [1] (setting [7]) was -20%; in assay [1] (setting [8]), 1%; in assay [1] (at 50.0 µM), 23.6%; in assay [2] (setting [7]), 7%; in assay [2] (setting [8]), 10%; in assay [2] (at 50.0 µM) it was 2.55%. For the same compound, the growth inhibition is -16% in assay [3] (setting [7]); -4% in assay [3] (setting [8]); 55.5% in assay [3] (at 50.0 µM); -21% in assay [4] (setting [7]); -18% in assay [4] (setting [8]); 32.5% in assay [4] (at 50.0 µM). For the same compound, the growth inhibition was -43% in assay [5] (setting [7]); -6% in assay [5] (setting [8]); -7.55% in assay [5] (at 50.0 µM); -32% in assay [6] (setting [7]); -33% in assay [6] (setting [8]); 82.8% (active) in assay [6] (at 50.0 µM).
Regarding `Clc1ccc(Cl)c(SCCCN2CCNCC2)c1`, the growth inhibition was 36% in assay [1] (setting [7]); 65% in assay [1] (setting [8]); 79.7% (active) in assay [1] (at 50.0 µM); 0% in assay [2] (setting [7]); 32% in assay [2] (setting [8]); 48.2% in assay [2] (at 50.0 µM). In addition, the growth inhibition in assay [3] (setting [7]) was 35%; in assay [3] (setting [8]) it was 65%; in assay [3] (at 50.0 µM) it was 54.2%; in assay [4] (setting [7]), 6%; in assay [4] (setting [8]), 39%; in assay [4] (at 50.0 µM), 40%. The growth inhibition in assay [5] (setting [7]) is 18%; in assay [5] (setting [8]), 59%; in assay [5] (at 50.0 µM), 82.4% (active); in assay [6] (setting [7]), 23%; in assay [6] (setting [8]), 43%; in assay [6] (at 50.0 µM) it was 74.4% (active).
`CCCCCOC(=O)C(C)SC#N` (configuration not stated): the growth inhibition was 12% in assay [1] (setting [7]); 45% in assay [1] (setting [8]); 42.2% in assay [1] (at 50.0 µM); -13% in assay [2] (setting [7]); 54% in assay [2] (setting [8]); 47.9% in assay [2] (at 50.0 µM). In addition, the growth inhibition is 4% in assay [3] (setting [7]); 80% (active) in assay [3] (setting [8]); 66.7% in assay [3] (at 50.0 µM); 6% in assay [4] (setting [7]); 29% in assay [4] (setting [8]); 92.3% (active) in assay [4] (at 50.0 µM). Besides, the growth inhibition in assay [5] (setting [7]) was 9%; in assay [5] (setting [8]), 52%; in assay [5] (at 50.0 µM) it was 54.9%; in assay [6] (setting [7]), 19%; in assay [6] (setting [8]) it was 44%; in assay [6] (at 50.0 µM) it was 73.8% (active).
